Experimental data as given in the supplement of paper PMC10127200.
Where a name gives a salt, the structure may show the parent alone.

Assays:
Experiment in all cases: Euclidean distance of Cell Painting phenotypic profile (signed KS, 77 features) to DMSO centroid (dimensionless distance); 5 or 10 uM (library dependent); higher = stronger phenotypic change vs DMSO (phenoactivity)
Conditions in all cases: 48 h
786-O = tested on: 786-O
How it was run: (§1)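 Library compounds were applied at 10 or 5 uM, depending on the library, with 0.1% DMSO final, for 48 h to five cancer lines and a healthy fibroblast line. After staining, cells were imaged confocally at 20X across 9 fields per well, and Harmony extracted 77 features, each scored as a signed Kolmogorov-Smirnov statistic against vehicle wells on the same plate. Phenoactivity is the Euclidean distance between each profile and the median vehicle profile, with profiles first plate-position corrected, correlation-weighted and averaged over replicates at the top dose.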

A549 = tested on: A549
How it was run: as §1

DU145 = tested on: DU145
How it was run: as §1

FB = tested on: FB
How it was run: as §1

HEPG2 = tested on: HEPG2
How it was run: as §1

OVCAR4 = tested on: OVCAR4
How it was run: as §1

O=C(O)CCn1c2c(c3ccccc31)C[C@H](NS(=O)(=O)c1ccc(F)cc1)CC2 [Ramatroban]
Euclidean distance (786-O): 0.593 | Euclidean distance (A549): 0.487 | Euclidean distance (DU145): 0.969 | Euclidean distance (FB): 0.538 | Euclidean distance (HEPG2): 1.42 | Euclidean distance (OVCAR4): 0.778

COc1c(N2CCNC(C)C2)c(F)cc2c(=O)c(C(=O)O)cn(C3CC3)c12 (stereo not drawn) [Gatifloxacin]
Euclidean distance (786-O): 0.648 | Euclidean distance (A549): 0.598 | Euclidean distance (DU145): 0.774 | Euclidean distance (FB): 0.851 | Euclidean distance (HEPG2): 0.876 | Euclidean distance (OVCAR4): 1.07

CNC[C@H](O)[C@@H](O)[C@H](O)[C@H](O)CO [Meglumine]
Euclidean distance (786-O): 1.78 | Euclidean distance (A549): 1.75 | Euclidean distance (DU145): 2.13 | Euclidean distance (FB): 1.59 | Euclidean distance (HEPG2): 0.652 | Euclidean distance (OVCAR4): 1.67

O=c1oc2ccccc2c(O)c1Cc1c(O)c2ccccc2oc1=O [Dicoumarol]
Euclidean distance (786-O): 0.633 | Euclidean distance (A549): 0.618 | Euclidean distance (DU145): 0.712 | Euclidean distance (FB): 0.872 | Euclidean distance (HEPG2): 0.701 | Euclidean distance (OVCAR4): 0.783

C[C@@H]1O[C@@H](OC[C@H]2O[C@@H](Oc3c(-c4ccc(OCCO)c(OCCO)c4)oc4cc(OCCO)cc(O)c4c3=O)[C@H](O)[C@@H](O)[C@@H]2O)[C@H](O)[C@H](O)[C@H]1O [Troxerutin]
Euclidean distance (786-O): 1.35 | Euclidean distance (A549): 0.502 | Euclidean distance (DU145): 0.751 | Euclidean distance (FB): 0.834 | Euclidean distance (HEPG2): 0.509 | Euclidean distance (OVCAR4): 0.81

NS(=O)(=O)c1cc(C2(O)NC(=O)c3ccccc32)ccc1Cl (stereo not drawn) [Chlorthalidone]
Euclidean distance (786-O): 0.738 | Euclidean distance (A549): 0.425 | Euclidean distance (DU145): 1.18 | Euclidean distance (FB): 1.4 | Euclidean distance (HEPG2): 0.481 | Euclidean distance (OVCAR4): 0.876

C=C1CC[C@H](O)C/C1=C/C=C1\CCC[C@]2(C)[C@@H]([C@H](C)/C=C/[C@H](C)C(C)C)CC[C@@H]12 [Vitamin D2]
Euclidean distance (786-O): 2.59 | Euclidean distance (A549): 0.759 | Euclidean distance (DU145): 5.76 | Euclidean distance (FB): 1.38 | Euclidean distance (HEPG2): 2.02 | Euclidean distance (OVCAR4): 2.05

CC/C(=C(\c1ccc(O)cc1)c1ccc(OCCNC)cc1)c1ccccc1 [Endoxifen HCl]
Euclidean distance (786-O): 4.21 | Euclidean distance (A549): 3.39 | Euclidean distance (DU145): 2.59 | Euclidean distance (FB): 3.3 | Euclidean distance (HEPG2): 4.86 | Euclidean distance (OVCAR4): 3.32

O=C(Nc1cc(Cl)cc(Cl)c1O)c1c(O)c(Cl)cc(Cl)c1Cl [Oxyclozanide]
Euclidean distance (786-O): 1.04 | Euclidean distance (A549): 0.69 | Euclidean distance (DU145): 0.929 | Euclidean distance (FB): 0.828 | Euclidean distance (HEPG2): 0.649 | Euclidean distance (OVCAR4): 1.52

CC1=C(C(=O)OC(C)C)C(c2cccc([N+](=O)[O-])c2)C(C(=O)OC2CN(C(c3ccccc3)c3ccccc3)C2)=C(N)N1 (stereo not drawn) [Azelnidipine]
Euclidean distance (786-O): 1.85 | Euclidean distance (A549): 3.31 | Euclidean distance (DU145): 1.12 | Euclidean distance (FB): 1.17 | Euclidean distance (HEPG2): 1.44 | Euclidean distance (OVCAR4): 2.01

O=C(O)/C=C/c1cnc[nH]1 [Urocanic acid]
Euclidean distance (786-O): 1.13 | Euclidean distance (A549): 0.682 | Euclidean distance (DU145): 0.798 | Euclidean distance (FB): 0.718 | Euclidean distance (HEPG2): 0.554 | Euclidean distance (OVCAR4): 1.26

CN1CCN(CC(=O)N2c3ccccc3C(=O)Nc3cccnc32)CC1 [Pirenzepine dihydrochloride]
Euclidean distance (786-O): 0.695 | Euclidean distance (A549): 1.06 | Euclidean distance (DU145): 0.77 | Euclidean distance (FB): 0.7 | Euclidean distance (HEPG2): 1.03 | Euclidean distance (OVCAR4): 0.804

CCCCCCCCCCCCCCCCOc1nc2ccc(C)cc2c(=O)o1 [Cetilistat]
Euclidean distance (786-O): 1 | Euclidean distance (A549): 1.33 | Euclidean distance (DU145): 0.996 | Euclidean distance (FB): 0.737 | Euclidean distance (HEPG2): 0.864 | Euclidean distance (OVCAR4): 0.764

O=C1CC2(CCCC2)CC(=O)N1CCCCN1CCN(c2ncccn2)CC1 [Buspirone HCl]
Euclidean distance (786-O): 0.547 | Euclidean distance (A549): 0.965 | Euclidean distance (DU145): 0.869 | Euclidean distance (FB): 0.994 | Euclidean distance (HEPG2): 0.61 | Euclidean distance (OVCAR4): 1.32

COc1ccc(-c2cnc3c(-c4cccc5ncccc45)cnn3c2)cc1
Euclidean distance (786-O): 0.556 | Euclidean distance (A549): 0.926 | Euclidean distance (DU145): 1.07 | Euclidean distance (FB): 0.678 | Euclidean distance (HEPG2): 0.785 | Euclidean distance (OVCAR4): 0.818

CC(=O)N[C@@H](CS)C(=O)O [Acetylcysteine]
Euclidean distance (786-O): 0.996 | Euclidean distance (A549): 1.28 | Euclidean distance (DU145): 1.2 | Euclidean distance (FB): 0.709 | Euclidean distance (HEPG2): 0.571 | Euclidean distance (OVCAR4): 1.6

CC(C)(C)OC(=O)N[C@H]1CCCCC/C=C\[C@@H]2C[C@@]2(C(=O)NS(=O)(=O)C2CC2)NC(=O)[C@@H]2C[C@@H](OC(=O)N3Cc4cccc(F)c4C3)CN2C1=O [Danoprevir (ITMN-191)]
Euclidean distance (786-O): 1.4 | Euclidean distance (A549): 0.94 | Euclidean distance (DU145): 1.41 | Euclidean distance (FB): 1.19 | Euclidean distance (HEPG2): 2.24 | Euclidean distance (OVCAR4): 1.69

N=C(N)Nc1ccc(C(=O)Oc2ccc3cc(C(=N)N)ccc3c2)cc1 [Nafamostat Mesylate]
Euclidean distance (786-O): 1.58 | Euclidean distance (A549): 1.62 | Euclidean distance (DU145): 1.06 | Euclidean distance (FB): 1.02 | Euclidean distance (HEPG2): 0.93 | Euclidean distance (OVCAR4): 1.24

CN(C)N(C)C(=O)[C@@]1(Cc2ccccc2)CCCN(C(=O)[C@@H](Cc2c[nH]c3ccccc23)NC(=O)C(C)(C)N)C1 [Anamorelin]
Euclidean distance (786-O): 1.33 | Euclidean distance (A549): 0.796 | Euclidean distance (DU145): 0.841 | Euclidean distance (FB): 1.59 | Euclidean distance (HEPG2): 0.82 | Euclidean distance (OVCAR4): 0.802

O=C(NOC[C@H](O)CO)c1ccc(F)c(F)c1Nc1ccc(I)cc1F
Euclidean distance (786-O): 3.1 | Euclidean distance (A549): 2.57 | Euclidean distance (DU145): 3.66 | Euclidean distance (FB): 3.5 | Euclidean distance (HEPG2): 2.03 | Euclidean distance (OVCAR4): 2.63

O=C(Nc1ccc(-c2ccnc(Nc3ccc(N4CCOCC4)cc3)n2)cc1)C1CCCN1 (stereo not drawn)
Euclidean distance (786-O): 0.834 | Euclidean distance (A549): 1.49 | Euclidean distance (DU145): 1.24 | Euclidean distance (FB): 1.52 | Euclidean distance (HEPG2): 1.48 | Euclidean distance (OVCAR4): 0.844

CC[C@@H](Nc1c(Nc2cccc(C(=O)N(C)C)c2O)c(=O)c1=O)c1ccc(C)o1
Euclidean distance (786-O): 1.24 | Euclidean distance (A549): 0.692 | Euclidean distance (DU145): 0.995 | Euclidean distance (FB): 0.605 | Euclidean distance (HEPG2): 0.633 | Euclidean distance (OVCAR4): 0.96

CCCCOC(=O)c1ccc(O)cc1 [Butylparaben]
Euclidean distance (786-O): 1.05 | Euclidean distance (A549): 1.03 | Euclidean distance (DU145): 1.11 | Euclidean distance (FB): 1.03 | Euclidean distance (HEPG2): 0.462 | Euclidean distance (OVCAR4): 1.66
